We go through 13 compounds from PubChem BioAssay (NCATS).

Common to all, as to assay: Cytotoxic Profiling of Annotated Libraries Using Quantitative High-Throughput Screening (AID 1296008); further: nearly all actives have a fitted effect of over 60% in size
Common to all, as to details: Five cell lines viability, CellTiter-Glo ATP luminescence, 48-72 h; max response: hits give low values

In one experiment the test system is HEK293. Put shortly:
(§1)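 Cytotoxicity was measured as CellTiter-Glo ATP luminescence, read after 10 min at room temperature. Compound treatment of the cells lasted 48 or 72 hr at 37 degrees Celsius in a qHTS format.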

In a further experiment the test system is HaCat. In a few lines: as §1
The subject of the next experiment is KB-3-1. In a few lines:
as §1

The subject of another experiment is NIH3T3. In a few lines: as §1

Inconclusive results are not listed. A number with no mark means an inactive call. Calls of active or inactive are those of the source. The call rests on the fitted dose curve; in most records, active means well fitted inhibition curve with a large enough effect; inconclusive means small, poorly fitted or top-dose-only effect; inactive means flat fitted curve, though single readings scatter.
On the % scale 0 is the no-effect control and ±100 the full control effect; potency means the concentration at half of the fitted maximal effect.

As for `O=C(NCc1ccc(S(=O)(=O)c2cc(F)cc(F)c2)cc1)c1ccc2nccn2c1`, the Potency in the experiment with HEK293 is 0.0052 µM (active); in the experiment with HaCat, 0.0326 µM (active); in the experiment on KB-3-1, 0.0046 µM (active); in the experiment on NIH3T3, 0.0461 µM (active).

`CC1OC(OC2C(C)OC(OC3C(O)C(CO)OC(O[C@H]4CC[C@@]5(C)C(CC[C@]6(C)C5CC=C5C7[C@@H](C)[C@H](C)CC[C@]7(C(=O)O)CC[C@]56C(=O)O)C4(C)C)C3O)C(O)C2O)C(O)C(O)C1O` (some centres not stated): the values for the max response in the experiment on HEK293 and in the experiment on KB-3-1 were -6.08% and 9.21%, respectively. For the same compound, the compound was classed as inactive with HaCat and in the experiment on NIH3T3.

With `COC(=O)C1=CO[C@@H](O[C@@H]2O[C@H](CO)[C@@H](O)[C@H](O)[C@H]2O)[C@@H]2[C@@](C)(O)[C@@H](OC(=O)/C=C/c3ccc(O)cc3)C[C@]12O`, the max response in the experiment on HEK293 is 3.54%; in the experiment on HaCat it was 1.25%; with KB-3-1 it was 0.0331%; with NIH3T3 it was 2.33%.

Take `CCCOc1ccc(-c2nc(OC)c3ccccc3n2)cc1`: the max response with HEK293 is 4.19%; in the experiment with HaCat it was -0.801%; with NIH3T3, 1.75%. In addition, in the experiment on KB-3-1, the compound was called inactive.

Regarding `O=C(CC1C(=O)Nc2ccccc21)OC[C@H]1O[C@@H](OCCc2ccc(O)cc2)[C@H](O)[C@@H](O)[C@@H]1O` (some centres not stated), the max response is 1.16% in the experiment with HEK293, -16.5% in the experiment on HaCat and -0.494% in the experiment with NIH3T3. In the experiment on KB-3-1, the result was inactive.

Turning to `Cc1cccc(C)c1-n1c(=O)c2cnc(Nc3ccc(N4CCN(C)CC4)cc3)nc2n2c3ccccc3nc12`, the Potency was 0.517 µM (active) in the experiment on HEK293, 2.06 µM (active) with HaCat, 0.731 µM (active) in the experiment on KB-3-1 and 1.3 µM (active) with NIH3T3.

As to `O=C(COc1cccc2c(=O)[nH]ccc12)c1ccccc1`, the max response in the experiment on HEK293 is -5.18%; with HaCat it was -15.5%; with KB-3-1 it was 7.28%; with NIH3T3, 1.93%.

With `Nc1nc2c(c(N3CCNCC3)n1)CCC1=C2[C@@H]2CCCC[C@@H]2O1`, the Potency in the experiment on HEK293 was 18.4 µM (active). Besides, in the experiment on HaCat, the result was inactive. Also, the max response in the experiment with KB-3-1 is -5.74%; in the experiment with NIH3T3, -4.38%.

Take `CC(O)/C=C/C1C(C)C(O[C@@H]2O[C@H](CO)[C@@H](O)[C@H](O)[C@H]2O)C(O)CC1(C)C` (some centres not stated): the max response is -16.1% in the experiment on HEK293, 1.9% in the experiment with HaCat, 3.1% in the experiment on KB-3-1 and 0.539% with NIH3T3.

Turning to `O=C(/C=C\n1cnc(-c2cc(C(F)(F)F)cc(C(F)(F)F)c2)n1)N1CC(F)(F)C1`, the Potency is 1.3 µM (active) in the experiment with HEK293, 7.31 µM (active) with KB-3-1 and 1.84 µM (active) in the experiment on NIH3T3. Further, in the experiment with HaCat, the max response is -18.4%.

`CCC(C)C(=O)OC1CC(O)C23C4OCC5(C(O)CC2C1(C)C(O)O4)C3C(=O)C(O)C1(C)C(O)(c2ccoc2)CC2OC251` (configuration not stated): the Potency with HEK293 is 1.72 µM (active); with HaCat, 4.85 µM (active); in the experiment on KB-3-1 it was 0.968 µM (active); in the experiment on NIH3T3 it was 3.06 µM (active).

On to `C[C@@H]1C(=O)O[C@H](C)[C@H]1CC(=O)[C@](C)(O)[C@H]1CC[C@@]2(O)C3=CC(=O)[C@@H]4C[C@@H](O)[C@@H](O)C[C@]4(C)C3CC[C@]12C` (some centres not stated), for which the max response is -19.4% with HEK293, -15.8% in the experiment on HaCat, -2.99% with KB-3-1 and 1.5% in the experiment with NIH3T3.

`O=C(OC1C=C(CO)C2C(OC3OC(CO)C(O)C(O)C3O)OC=CC12)c1ccc(O)cc1` (configuration not stated): the max response with HEK293 is -4.58%; with HaCat, -13.5%. For the same compound, the compound was classed as inactive in the experiment with KB-3-1 and in the experiment with NIH3T3.
